# Laboratory results published in PubChem BioAssay (EPA / NIEHS).
# Active and inactive are the calls of the source. Rule for the calls: active = hit-call score of the fitted dose curve at least 0.9, where 1 is the maximum; inactive = score below 0.9.
# Assay: APR_HepG2_CellCycleArrest_24hr: Apredica 24-hour HepG2 Assay for Cell Cycle Arrest (AID 2282905);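 note: cell cycle arrest scored as ratio of 2N to 4N nuclear DNA content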
# Conditions: imaging, actives raise or lower the signal
# How it was run: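 HepG2 cells were exposed to compounds at 0.39–200 uM (ten concentrations, duplicate) in 0.5% v/v DMSO for 24 hr. After formaldehyde fixation and Triton permeabilization, Hoechst 33342-stained nuclei were imaged at 20x; DNA content was quantified, with bidirectional fitting against DMSO.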
SMILES,outcome,AC50
CC(N)=O,inactive,
CC(COCC(C)OC(=O)c1ccccc1)OC(=O)c1ccccc1 (stereo not given),inactive,
O=C(NS(=O)(=O)/C=C/c1cccs1)c1ccc(F)cc1Br,inactive,
O=C(Oc1ccccc1)c1cccc(C(=O)Oc2ccccc2)c1,inactive,
Cc1occc(=O)c1O,inactive,
N[C@@H](Cc1c[nH]c2ccccc12)C(=O)O,inactive,
CSc1ccc(Oc2ccc(S(N)(=O)=O)cc2CN(C)C)cc1C,inactive,
CC(=O)O[C@]1(C(C)=O)CC[C@H]2[C@@H]3C=C(Cl)C4=CC(=O)[C@@H]5C[C@@H]5[C@]4(C)[C@H]3CC[C@@]21C,inactive,
CC(=O)O,,97 µM (active)
CCCCOC(=O)CCCCC(=O)OCCCC,inactive,
CCCCCCCCCCCCCCCCO,inactive,
O=C(N[C@@H](c1ccccc1)[C@@H]1CCCCN1)c1cccc(C(F)(F)F)c1Cl,,18.7 µM (active)
Cn1cnc2c1c(=O)[nH]c(=O)n2C,inactive,
O=Cc1ccccc1C=O,inactive,
NC=O,inactive,
CC(=O)CC(c1ccccc1)c1c(O)c2ccccc2oc1=O (stereo not given),inactive,
C#CC(O)C(CC)CCCC (stereo not given),inactive,
Nc1nc(=S)c2[nH]cnc2[nH]1,inactive,
Cc1ccc(-c2cc(C(F)(F)F)nn2-c2ccc(S(N)(=O)=O)cc2)cc1,inactive,
CCCCCCC(C=O)=Cc1ccccc1,inactive,
O=C1NC(=O)C(c2ccccc2)(c2ccccc2)N1,inactive,
O=C(O)c1cccnc1,inactive,
O=C1CCCCC1,inactive,
CCCC(=O)O,inactive,
C/C=C/c1ccc(OC)cc1,inactive,
CC(=O)OCC(COC(C)=O)OC(C)=O,inactive,
O=NO,inactive,
CC(C)c1cccc(C(C)C)c1,inactive,
CC(C)NCC(O)c1ccc(O)c(O)c1 (stereo not given),inactive,
CC(C)COC(=O)CCCCC(=O)OCC(C)C,inactive,

# Assay: APR_HepG2_NuclearSize_24hr: Apredica 24-hour HepG2 Assay for Nuclear Size (AID 2282907)
# Conditions: high-content imaging, actives raise or lower the signal
# How it was run: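 HepG2 human liver cells were exposed for 24 hr to compounds at 0.39–200 uM (ten concentrations, duplicate) in 0.5% v/v DMSO. They were then formaldehyde-fixed, Triton-permeabilized and Hoechst 33342-stained, and nuclear diameter was imaged at 20x. Bidirectional fits were made against DMSO.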
SMILES,outcome,AC50
CC(N)=O,inactive,
CC(COCC(C)OC(=O)c1ccccc1)OC(=O)c1ccccc1 (stereo not given),inactive,
O=C(NS(=O)(=O)/C=C/c1cccs1)c1ccc(F)cc1Br,inactive,
O=C(Oc1ccccc1)c1cccc(C(=O)Oc2ccccc2)c1,inactive,
Cc1occc(=O)c1O,inactive,
N[C@@H](Cc1c[nH]c2ccccc12)C(=O)O,inactive,
CSc1ccc(Oc2ccc(S(N)(=O)=O)cc2CN(C)C)cc1C,inactive,
CC(=O)O[C@]1(C(C)=O)CC[C@H]2[C@@H]3C=C(Cl)C4=CC(=O)[C@@H]5C[C@@H]5[C@]4(C)[C@H]3CC[C@@]21C,inactive,
CC(=O)O,inactive,
CCCCOC(=O)CCCCC(=O)OCCCC,inactive,
CCCCCCCCCCCCCCCCO,inactive,
O=C(N[C@@H](c1ccccc1)[C@@H]1CCCCN1)c1cccc(C(F)(F)F)c1Cl,,17.4 µM (active)
Cn1cnc2c1c(=O)[nH]c(=O)n2C,inactive,
O=Cc1ccccc1C=O,inactive,
NC=O,inactive,
CC(=O)CC(c1ccccc1)c1c(O)c2ccccc2oc1=O (stereo not given),inactive,
C#CC(O)C(CC)CCCC (stereo not given),inactive,
Nc1nc(=S)c2[nH]cnc2[nH]1,inactive,
Cc1ccc(-c2cc(C(F)(F)F)nn2-c2ccc(S(N)(=O)=O)cc2)cc1,,118 µM (active)
CCCCCCC(C=O)=Cc1ccccc1,inactive,
O=C1NC(=O)C(c2ccccc2)(c2ccccc2)N1,inactive,
O=C(O)c1cccnc1,inactive,
O=C1CCCCC1,inactive,
CCCC(=O)O,inactive,
C/C=C/c1ccc(OC)cc1,inactive,
CC(=O)OCC(COC(C)=O)OC(C)=O,inactive,
O=NO,inactive,
CC(C)c1cccc(C(C)C)c1,inactive,
CC(C)NCC(O)c1ccc(O)c(O)c1 (stereo not given),inactive,
CC(C)COC(=O)CCCCC(=O)OCC(C)C,inactive,
